Several values for one entry are separate records, joined by “and”; a condition that tells them apart may be missing. Equal entries are not always repeated. Hit rate of the full screen: of about 290,000 compounds, about 27,000 (9.3%) were called active. Rule as the data show it: active = inhibition mostly above about 28% (no sharp cut-off); inactive = mostly below about 43%. The entries come from a sample that favours actives as a whole.
assay: A qHTS for Small Molecule Inhibitors of Shiga Toxin; conditions: Vero cells, Shiga toxin protein synthesis inhibition reporter; at 38.7 µM, active compounds read high; also: 0% is about no effect

Row | SMILES | inhibition
1 | COc1ccc(C2CC(c3ccccc3)=NN2C(=O)c2ccc(Cl)c([N+](=O)[O-])c2)cc1 (stereo not given) | -3.59% (inactive)
2 | [2H]C(CCOS(N)(=O)=O)c1ccccc1 (stereo not given) | -5.48% (inactive)
3 | CCc1ccc(C(=O)NN=C2CCCCCC2)s1 | 50.4% (active)
4 | Cc1nn(C(C)(C)C)c(OC(=O)CC(C)C)c1S(=O)(=O)c1ccccc1 | -3.07% (inactive)
5 | COc1cc2c(cc1OC)C(c1cccc([N+](=O)[O-])c1)=NCC2 | -8.7% (inactive)
6 | O=C(COc1cccc(Cl)c1)NCc1ccccc1 | 15% (inactive)
7 | O=S(=O)(Oc1ccccc1C(=S)N1CCOCC1)c1ccc(Cl)cc1 | -36.2% (inactive)
8 | CNC(=O)C(=O)N/N=C/c1ccccn1 | 35.4% (inactive)
9 | CCOc1ccc(C(=O)Nc2c3c(nn2-c2ccccc2)CS(=O)(=O)C3)cc1 | -5.21% (inactive)
10 | NC1=NN(c2cccc(C(=O)O)c2)C(=O)C1 | 143% (active)
11 | c1ccc2c(CSCc3nc4ccccc4[nH]3)cccc2c1 | 42.3% (inactive)
12 | COc1cc(Nc2nc3ccc(Cl)cc3n3cnnc23)cc(OC)c1OC | -9.44% (inactive)
13 | O=C(CC1Nc2ccccc2NC1=O)Nc1ccccc1 (stereo not given) | 38.2% (active)
14 | Cc1cc(C)cc(OCC(=O)NNC(=O)c2cc3ccccc3oc2=O)c1 | 38.5% (inactive)
15 | O=C(Cc1ccccc1)NCc1ccc(F)cc1 | 55.7% (active)
16 | Cc1nc(SCC(=O)Nc2cc(C)on2)c2c(C)c(C)sc2n1 | 12.3% (inactive)
17 | CCCCCN1CC(O)=C(c2nc(-c3ccc(Cl)cc3)cs2)C1=N | 23.2% (inactive)
18 | CC(=O)Nc1ccc(NC(=O)C2CCCN(S(=O)(=O)c3ccc(Cl)cc3)C2)cc1 (stereo not given) | -4.09% (inactive)
19 | CCn1cc(C(=O)NCC(=O)NC(C)(C)CO)c(=O)c2cc3c(cc21)OCO3 | -1.71% (inactive)
20 | Cc1ccc(CNC(=O)C2CCN(S(=O)(=O)c3ccc4nc5c(c(C(=O)O)c4c3)CC(C)CC5)CC2)cc1 (stereo not given) | 19.6% (inactive)
21 | Cc1ccc(C(=O)OCC(=O)NC(=O)Cc2ccccc2)c(O)c1 | -0.702% (inactive)
22 | CSCc1ccc(C(=O)Nc2cc(C)cc(C)c2)cc1 | 39% (active)
23 | CCCCn1c(N)c(N(CC)C(=O)c2ccccc2C(F)(F)F)c(=O)[nH]c1=O | 3.43% (inactive)
24 | O=C(/C=C/c1ccc(OCc2c(F)cccc2Cl)cc1)N1CCOCC1 | 54.8% (inactive)
25 | CN1C/C(=C/c2cccs2)C(=O)/C(=C\c2cccs2)C1 | 66.1% (inactive)

Row | SMILES | inhibition
26 | COc1ccc(/C=N/Nc2ccccc2C(=O)O)cc1 | 31.8% (active)
27 | Clc1cccc(-c2nc3nc4ccccc4nc3n2Cc2ccco2)c1 | 75.4% (active)
28 | O=C(CN1C(=O)c2cccc3cccc1c23)Nc1ccccc1 | -7.35% (inactive)
29 | CC(=O)c1ccc(N2CCN(C(=O)CCc3ccccc3)CC2)cc1 | 14.3% (inactive)
30 | CC(C)Oc1ccc(CN2CCC(n3nccc3NC(=O)c3cccnc3)CC2)cc1 | -10.5% (inactive)
31 | COc1ccc2c(C)c(CCC(=O)NC3CC3)c(=O)oc2c1C | 12.7% (inactive)
32 | O=C(CN1C(=O)c2ccccc2C1=O)NCc1ccc(C(=O)O)cc1 | 5.13% (inactive)
33 | OCc1ccc(OCCCOc2cccc3cccnc23)cc1 | 31.7% (inactive)
34 | O=C(Cn1nc(C(F)(F)F)c2c1CCC2)NCc1ccc(F)cc1 | -2.3% (inactive)
35 | Cc1onc(C(=O)Nc2ccc3c(c2)OCO3)c1[N+](=O)[O-] | 62.7% (active)
36 | CC(CCc1ccccc1)NC(=O)c1ccc(Br)o1 (stereo not given) | 0.792% (inactive)
37 | O=C(c1cccc([N+](=O)[O-])c1)N1CCN(C(=O)c2ccco2)CC1 | -3.08% (inactive)
38 | COCc1ccc(C(=O)NC2CC(C)(C)Cc3c2cnn3-c2ccc(C)cc2)o1 (stereo not given) | 21.9% (inactive)
39 | Cc1ccnc(NC(=O)CCC(=O)N(CC(=O)NCc2ccccc2)Cc2ccco2)c1 | -4.34% (inactive)
40 | CC(=O)N1CCN(CC(=O)Nc2ccc(SC(F)F)cc2)CC1 | -12.2% (inactive)
41 | O=[N+]([O-])c1ccc(N/N=C/c2ccccc2)cc1 | 60.4% (active)
42 | Cc1ccc2nc3c(cc(C(=O)NCCc4ccccc4)c(=N)n3CC3CCCO3)c(=O)n2c1 (stereo not given) | -3.67% (inactive)
43 | O=C(Nc1ccc(S(=O)(=O)Nc2ccccn2)cc1)c1ccccc1 | -16.3% (inactive)
44 | O=C(COC(=O)c1ccc2c(c1)OCCO2)NCc1ccccc1 | 19.3% (inactive)
45 | CCOC(=O)C1=C(C)Nc2nc3ccccc3n2C1c1cccs1 (stereo not given) | -8.56% (inactive)
46 | Cc1ccc2nc(S(=O)(=O)O)[nH]c2c1 | -4.97% (inactive)
47 | Cc1ccc(Nc2nnc(SCc3ccccc3)s2)cc1 | 78.2% (active)
48 | COc1ccccc1Nc1cc(C(=O)NCCCN(C)C2CCCCC2)c2ccccc2n1 | -10.8% (inactive)
49 | O=C(NCC(=O)N(Cc1cccs1)C(C(=O)NC1CCCCC1)c1ccco1)c1cccs1 (stereo not given) | 4.26% (inactive)
50 | CC(NC(=O)Nc1ccc2c(c1)OCO2)c1ccncc1 (stereo not given) | 19.2% (inactive)

Row | SMILES | inhibition
51 | CCOC(=O)c1c(-c2ccccc2)csc1NC(=S)NC(=O)c1ccccc1 | -2.96% (inactive)
52 | C[C@H](NC(=O)[C@@H]1Cc2ccccc2CN1C(=O)OC(C)(C)C)C(=O)NC1CCCC1 | -6.03% (inactive)
53 | O=C(c1ccccc1F)N(Cc1ccccc1)Cc1ccccc1 | 18% (inactive)
54 | O=C(Nc1ccc2nc3n(c(=O)c2c1)CCCCC3)c1ccccc1Cl | 40.7% (inactive)
55 | NC(=O)CC(NC(=O)Cc1ccc(Br)cc1)c1ccc(NC2CC3CCC2C3)c([N+](=O)[O-])c1 (stereo not given) | 60% (inactive)
56 | CCCNC(=O)c1ccc(N2CCC3(CC2)CC(c2ccc(Cl)cc2)=NO3)c([N+](=O)[O-])c1 | 0.364% (inactive)
57 | Brc1ccccc1C1N=C(c2ccccc2)NO1 (stereo not given) | 85.7% (active)
58 | CC1CCCCC1NC(=O)CSc1nnc(-c2ccncc2)n1CCCN(C)C (stereo not given) | -1.04% (inactive)
59 | COc1cccc(-n2cc3c(c2-c2ccccc2)c(=O)n(C)c(=O)n3C)c1 | 104% (active)
60 | Cc1ccc(N=C2NC(=O)c3cccc([N+](=O)[O-])c32)cc1 | 98.8% (active)
61 | O=C(CCC(=O)c1cccs1)NC1CCCCCC1 | 29.7% (inactive)
62 | Cn1c(=O)c2c(nc(OCc3cccnc3)n2Cc2ccccc2)n(C)c1=O | 39.2% (active)
63 | C=CCOc1cccc(CNCc2cccnc2)c1 | 29% (inactive)
64 | CCNc1nc(NCC)nc(N/N=C/c2ccc(O)c(OC)c2)n1 | -4.76% (inactive)
65 | CCN1C(=NCCc2cccnc2)N[C@@H](c2ccccc2)C(C(=O)OC)=C1C | -1.87% (inactive) and -4.64% (inactive)
66 | COc1ccc(-n2ncc3c(SCC(=O)NNC(C)=O)ncnc32)cc1 | 25.6% (active)
67 | COc1cccc(N(CC(=O)Nc2cccc(F)c2)S(C)(=O)=O)c1 | 12.9% (inactive)
68 | CC(C)=C(NC(=O)c1ccco1)C(=O)NCCc1nc2ccccc2[nH]1 | 7.12% (inactive)
69 | O=C(NCCc1c[nH]c2ccccc12)c1cc2ccccc2oc1=O | 121% (active)
70 | CCCCCCOc1ccc(OC(=O)c2cccnc2)cc1 | 37.9% (inactive)
71 | Cc1cc(C(F)(F)F)n2ncc(-c3ccccc3)c2n1 | -2.7% (inactive)
72 | CCN(CC)CCCNC(=O)COc1ccc2oc3c(c2c1)CCCC3 | -7.61% (inactive)
73 | COc1ccc(F)cc1S(=O)(=O)Nc1ccc2c(c1)OCO2 | -6.49% (inactive)
74 | NC(=O)c1cc(S(=O)(=O)NCCCc2ccco2)cs1 | 19.4% (inactive)
75 | COc1ccccc1N1CC(O)=C(c2nc3ccccc3s2)C1=N | 31.4% (active)

Row | SMILES | inhibition
76 | O=[N+]([O-])c1ccccc1/C=C/CN1CCCC(CO)C1 (stereo not given) | -4.92% (inactive)
77 | O=C(Cn1cnc2ccccc21)N/N=C/c1ccco1 | 15.9% (inactive)
78 | COc1ccc(CNc2nc3c(c(=O)[nH]c(=O)n3C)n2Cc2ccccc2)cc1 | -4.35% (inactive)
79 | CCOc1ccc(-n2c(SCC(=O)OC)nc3sc4c(c3c2=O)CCN(C)C4)cc1 | 11.7% (inactive)
80 | N#Cc1ccc(C2N=C(c3ccccc3)NO2)cc1 (stereo not given) | 89.5% (active)
81 | COc1cc(C2C(C(=O)c3ccco3)=C(O)C(=O)N2c2cc(C)on2)ccc1OCc1ccccc1 (stereo not given) | -4.72% (inactive)
82 | Cc1cccc(C)c1NC(=S)N1CCCCCC1 | -6.49% (inactive)
83 | N#Cc1ccc(S(=O)(=O)NCC(=O)OCC(=O)NCCc2ccccc2)cc1 | -5.8% (inactive)
84 | CCn1c(C)cc(=O)cc1-c1ccc(Cl)cc1 | -5.82% (inactive)
85 | O=C(NCCN1CCOCC1)c1ccc(/C=C2\Sc3ccccc3N(Cc3ccc(F)cc3)C2=O)cc1 | -4.17% (inactive)
86 | Cc1ccc(NC(=O)Nc2cccc(C(F)(F)F)c2)nc1 | 52.4% (inactive)
87 | c1ccc(CN=C2Nc3ccccc3CS2)nc1 | 59.8% (active)
88 | O=C(OCc1ccc(-c2ccccc2)cc1)c1cccc(O)c1 | 80.8% (active)
89 | O=C(COC(=O)CNC(=O)c1ccco1)Nc1ccc(F)cc1 | -5.84% (inactive)
90 | CCOC(=O)N1CCN(Cc2nc(N)nc(Nc3ccc(C)cc3)n2)CC1 | 16.1% (inactive)
91 | Cc1cc(C(=O)N/N=C/c2ccccc2[N+](=O)[O-])c(C)o1 | 72.5% (active)
92 | O=C(NCCCN1CCOCC1)c1cc(-c2ccccc2F)no1 | 54.8% (active)
93 | CN(C)S(=O)(=O)c1cccc(NC(=S)NCc2ccc3c(c2)OCO3)c1 | -10.4% (inactive)
94 | COC(=O)c1ccc(CN2CCCC(C(=O)Nc3cccc(-n4cnnn4)c3)C2)cc1 (stereo not given) | -11.4% (inactive)
95 | Cc1ccc(Cl)cc1NC(=O)C1CCCN(c2cnccn2)C1 (stereo not given) | -10.6% (inactive)
96 | O=C(NCCOc1cccnc1)c1ccc(OC2CCN(Cc3ccccn3)CC2)cc1 | -23.8% (inactive)
97 | Cc1ccc(N2CCN(C(=O)c3cccs3)CC2)c(C)c1 | 8.46% (inactive)
98 | CC(C)C[C@@H](COc1ccccc1)N1CCN(CC(C)C)CCC1=O | 6.99% (inactive)
99 | O=S(=O)(c1cccc(S(=O)(=O)N2CCC(n3nnc4ccccc43)CC2)c1)N1CCCCC1 | -25.2% (inactive)
100 | O=C1CCN(Cc2ccc([N+](=O)[O-])cc2)CCN1[C@H](CO)Cc1ccccc1 | -0.762% (inactive)
